# bCat KO growth: primary screen for growth suppressors in beta-catenin knockout HCT116 cells (colon tumor, human). HCT116 beta-catenin knockout viability, CellTiter-Glo, 60 h; active compounds read low. viability, % at 10 µM. 140,000 tested, 1.5% active;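 active = viability at or under a set limit, the compound median less 4 SD, cut at about 6% in these data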;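 also: 0% = Hyamine 1622 control at 20 µM and 100% = untreated cell control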
# Insulin prom up: insulin promoter activators in MIN6 cells, imaging, high-content screening, mouse beta cells | 190,000 tested, 0.3% active | AID 1625, 2009 | MIN6 insulin promoter-GFP reporter; active compounds read high | z-score at 5 µM;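 active = z-score above 3 at 5 µM with at least 500 cells counted in the well; inconclusive = wells under 500 cells, flagged as cytotoxic or low count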
# Autophagy HCS: autophagy modulators in MEF cells, primary screen, imaging, high-content, MEF GFP-LC3. MEF GFP-LC3 puncta imaging; test concentration mostly 10 µM. calls only at 10 µM (by protocol). 190,000 tested, 0.98% active;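 active = percentage of spot-positive cells more than 3 SD above its plate mean, without a fluorescence outlier flag or 80% toxicity; inconclusive = no clear call, values can overlap the other calls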;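 also: spot-positive cell cutoff set from DMSO-treated cells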
# INS promoter inh: inhibitors of insulin promoter-driven GFP, primary screen, imaging, TRM-6 cells (human fetal islet line), eGFP reporter, cell count. reporter expression induced with tamoxifen. inhibition, % at 2 µM. 130,000 tested, 0.9% active;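 active = inhibition above the mean plus 3 SD, with well images judged a real hit on visual review, cut at about 60% in these data, passing the limit was not always enough; inconclusive = inhibition over the cutoff but images rejected on review; inactive = inhibition not above the cutoff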
# HCT116 PTEN-null: growth suppression of PTEN-null HCT116, primary screen, cell-based, CellTiter-Glo. 140,000 tested, 1.2% active. viability, % at 10 µM. HCT116 PTEN-null viability, 60 h; active compounds read low. AID 827, 2007;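 active = viability at or below a set limit, 4 SD under the median of all tested compounds, cut at about 3.7% in these data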;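 also: PTEN knockout HCT116 line with beta catenin targeted HCT116 as companion control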
# Lmaj promast: Leishmania major promastigote growth inhibition, primary screen. AID 1063, 2008. Leishmania major promastigotes, resazurin fluorescence viability. inhibition, % at 10 µM. 200,000 tested, 9% active; in the data active = inhibition above about 50%;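 also: promastigotes grown with compound for 44 hours at 28 °C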
# * hit, by the source's call; i = inactive; u = inconclusive; x = no result given; + = active, no number. A selection: hits, their analogues and other compounds. The true share with any hit is near 9.6%.
SMILES,bCat KO growth,Insulin prom up,Autophagy HCS,INS promoter inh,HCT116 PTEN-null,Lmaj promast
CC1=CC(C)(C)N(C(=O)CN2C(=O)c3ccccc3C2=O)c2ccccc21,94,-0.26,i,x,95,7
COc1ccc(N(C(=O)Nc2ccc(Cl)cc2)C2=NCCC2)cc1,97,-0.36,i,x,104,-2
CN(C)CCNc1nc2c(c(=O)[nH]c(=O)n2C)n1CC(O)COc1ccc(Cl)cc1 (centres undefined),93,-0.38,i,x,96,0
CCCCC(=O)OCc1nc(N)nc(Nc2ccccc2C)n1,89,0.09,i,8,98,63*
COc1cc(CNCc2ccncc2)cc(Br)c1OCc1ccccc1F,16,u,i,x,32,98*
Cc1cc(C)c2c(C)c(C(=O)NCc3ccncc3)oc2c1,70,-1.3,i,50,85,-3
O=C(CSc1nnc2c(Cl)cc(Cl)cn12)N1CCN(c2ccc(F)cc2)CC1,89,-0.36,i,19,87,53*
CCOC(=O)c1c(NC(=O)Cn2nnc3ccccc32)sc2c1CCC(C)C2 (centres undefined),74,-0.13,i,x,76,13
O=C(NCc1cn(-c2ccccc2)nc1-c1ccc(F)cc1)c1cccc([N+](=O)[O-])c1,68,-3.2,i,x,60,81*
CC1CCCN(CCOCCSc2ccccc2)C1 (centres undefined),85,u,i,9,84,98*
O=C(CCC(=O)NNC(=O)c1ccc([N+](=O)[O-])cc1)NCc1ccccc1,x,0.09,i,x,x,-10
Cc1cccc(NC(=S)NC(=O)C(c2ccccc2)c2ccccc2)n1,x,x,i,72*,x,3
CCCN(CCC)c1nc(N)nc(-c2cc(Cl)ccc2OC)n1,82,x,i,-83,83,58*
Cc1csc(NC(=O)CSc2nnc(-c3ccc(Cl)cc3)n2N)n1,73,-0.65,i,7,80,-4
Cc1ccc(C(=O)CSC2=C(C#N)C(c3ccco3)CC(=O)N2)c(C)c1 (centres undefined),84,0.19,i,x,70,39
Cc1ccc(O)c(-c2cc(-c3ccccc3[N+](=O)[O-])[nH]n2)c1,53,0.04,i,0,61,57*
C/C(N)=C(/C#N)C(=O)CSc1n[nH]c(-c2cccs2)n1,x,-1,i,x,x,2
CCN1CCN(S(=O)(=O)c2ccc(OC)c(Br)c2)CC1,103,0.18,i,26,100,84*
COc1ccc(C[C@H]2CN3C(=NC[C@H]3Cc3ccccc3)N2CCNC(=O)CCC2CCCCC2)cc1,x,0.05,i,x,x,76*
CN1C(=O)N(C)C2(c3ccccc3)Nn3c(s/c(=C/c4ccco4)c3=O)=NC12c1ccccc1 (centres undefined),91,0.66,i,x,92,29
CCN(CC)c1ccc(Nc2nc(N3CCOCC3)c3ccccc3n2)cc1,14,u,i,7,21,97*
CCOc1ccc(S(=O)(=O)NNC(=S)Nc2ccc(Br)cc2)cc1,89,1.2,i,-14,99,62*
COc1ccc(-n2c(SCC(=O)Nc3sc4c(c3C#N)CCCC4)nnc2-c2ccccc2OC)cc1,79,-1.9,i,-60,81,46
O=C(NCCc1c[nH]c2ccccc12)C(=O)NCC(c1ccco1)N1CCN(c2ccccc2)CC1 (centres undefined),79,-0.29,i,-3,67,89*
CCCC(=O)Nc1ccc(C)c(O)c1,1.0*,0.07,i,29,1.0*,-14
SMILES,bCat KO growth,Insulin prom up,Autophagy HCS,INS promoter inh,HCT116 PTEN-null,Lmaj promast
Cc1cc(C)n(C(=O)c2ccc(C)o2)n1,90,0.07,i,7,90,-1
O=C(COC(=O)C1Cc2ccccc2CN1C(=O)c1ccccc1Cl)Nc1ccc(N2CCOCC2)cc1 (centres undefined),86,0.41,i,-8,90,77*
COc1cc([N+](=O)[O-])ccc1NC(=O)CSc1nc2ccccc2n1-c1ccccc1,81,-0.48,i,-7,86,92*
COc1ccc(/C=C2\SC(=O)N(CCC(=O)Nc3ccccc3)C2=O)cc1OC,84,-0.6,i,4,78,53*
CC1CC(C)CN(CCOCCSc2ccccc2)C1 (centres undefined),57,x,i,x,64,89*
Oc1ccc(-c2cn3c(n2)SCC3)cc1O,13,0.54,i,25,10,98*
CCC(=O)Nc1ccc(C(=O)Cn2ncc(Cl)c(Cl)c2=O)cc1,x,-3,x,x,x,x
O=C(CSc1nnc(Nc2ccccc2)s1)Nc1ccc(S(=O)(=O)N2CCOCC2)cc1,53,-0.63,i,14,56,10
CCOc1ccccc1CN1CCN(Cc2cc3ccccc3[nH]2)CC1CCO (centres undefined),x,0.33,i,x,x,24

# Bioassay records as filed in PubChem BioAssay.
